Measured values taken from the supplement of paper PMC11732987, “Enantioselective OTUD7B fragment discovery through chemoproteomics screening and high-throughput optimisation” (Communications Chemistry, 2025).

Columns and labels:
Assay in all cases: log2 ratio of Biotin-Ahx-Ub-VS probe labelling (fragment/DMSO); higher = less target engagement (more negative = stronger competition), active = hit call of the paper (q ≤ 0.05, log2 ratio ≤ -1)
Conditions in all cases: compound concentration: 200 uM; treatment time: 3 h
USP34 = USP34 (UniProt Q70CQ2)
Method in brief: (§1)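 Global-median-normalised Spectronaut label-free quantities were compared by unpaired t-test, and values are average log2 ratios of fragment over vehicle. Only proteins with ≥2 unique peptides were used. HEK293T lysate (495 µg per sample) was treated in triplicate with fragment at 200 µM or vehicle for 3 h and then with Biotin-Ahx-Ub-VS at 0.5 µM final for 1 h. Labelled DUBs were then NeutrAvidin-enriched, digested with LysC and trypsin, and run by diaPASEF LC-MS/MS.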

USP36 = target: T1, USP36 (UniProt Q9P275)
T1 sequence (whole entry): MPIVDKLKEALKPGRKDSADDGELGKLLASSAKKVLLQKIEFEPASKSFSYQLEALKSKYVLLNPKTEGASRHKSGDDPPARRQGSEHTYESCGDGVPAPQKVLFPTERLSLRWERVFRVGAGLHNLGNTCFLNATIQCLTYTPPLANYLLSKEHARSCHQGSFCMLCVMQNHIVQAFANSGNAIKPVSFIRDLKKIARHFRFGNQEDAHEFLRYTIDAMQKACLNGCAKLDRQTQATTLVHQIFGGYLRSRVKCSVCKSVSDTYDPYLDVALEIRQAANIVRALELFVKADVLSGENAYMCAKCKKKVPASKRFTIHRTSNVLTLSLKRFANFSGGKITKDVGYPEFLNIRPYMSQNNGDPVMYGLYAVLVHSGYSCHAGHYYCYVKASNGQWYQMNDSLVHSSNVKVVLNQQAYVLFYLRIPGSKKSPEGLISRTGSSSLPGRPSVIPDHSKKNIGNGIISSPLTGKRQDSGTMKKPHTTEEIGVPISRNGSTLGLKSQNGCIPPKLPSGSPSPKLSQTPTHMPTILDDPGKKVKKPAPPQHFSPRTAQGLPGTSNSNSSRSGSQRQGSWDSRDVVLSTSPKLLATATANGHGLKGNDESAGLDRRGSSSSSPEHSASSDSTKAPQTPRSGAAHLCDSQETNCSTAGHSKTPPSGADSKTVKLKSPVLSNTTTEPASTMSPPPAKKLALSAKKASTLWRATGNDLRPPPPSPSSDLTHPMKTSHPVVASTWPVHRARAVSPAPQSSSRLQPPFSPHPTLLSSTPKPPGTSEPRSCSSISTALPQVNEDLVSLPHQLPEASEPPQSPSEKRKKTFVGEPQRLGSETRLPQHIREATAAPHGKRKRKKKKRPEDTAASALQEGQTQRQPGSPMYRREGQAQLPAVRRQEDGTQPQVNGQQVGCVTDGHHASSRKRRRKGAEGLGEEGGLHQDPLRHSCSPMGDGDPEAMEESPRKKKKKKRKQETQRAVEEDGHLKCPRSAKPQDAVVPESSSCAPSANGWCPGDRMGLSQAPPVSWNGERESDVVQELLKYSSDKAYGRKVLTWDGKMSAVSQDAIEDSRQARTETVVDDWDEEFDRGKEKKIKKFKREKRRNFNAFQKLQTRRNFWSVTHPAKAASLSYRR
Method in brief: as §1

USP38 = target: T2, USP38 (UniProt Q8NB14)
T2 sequence (whole entry): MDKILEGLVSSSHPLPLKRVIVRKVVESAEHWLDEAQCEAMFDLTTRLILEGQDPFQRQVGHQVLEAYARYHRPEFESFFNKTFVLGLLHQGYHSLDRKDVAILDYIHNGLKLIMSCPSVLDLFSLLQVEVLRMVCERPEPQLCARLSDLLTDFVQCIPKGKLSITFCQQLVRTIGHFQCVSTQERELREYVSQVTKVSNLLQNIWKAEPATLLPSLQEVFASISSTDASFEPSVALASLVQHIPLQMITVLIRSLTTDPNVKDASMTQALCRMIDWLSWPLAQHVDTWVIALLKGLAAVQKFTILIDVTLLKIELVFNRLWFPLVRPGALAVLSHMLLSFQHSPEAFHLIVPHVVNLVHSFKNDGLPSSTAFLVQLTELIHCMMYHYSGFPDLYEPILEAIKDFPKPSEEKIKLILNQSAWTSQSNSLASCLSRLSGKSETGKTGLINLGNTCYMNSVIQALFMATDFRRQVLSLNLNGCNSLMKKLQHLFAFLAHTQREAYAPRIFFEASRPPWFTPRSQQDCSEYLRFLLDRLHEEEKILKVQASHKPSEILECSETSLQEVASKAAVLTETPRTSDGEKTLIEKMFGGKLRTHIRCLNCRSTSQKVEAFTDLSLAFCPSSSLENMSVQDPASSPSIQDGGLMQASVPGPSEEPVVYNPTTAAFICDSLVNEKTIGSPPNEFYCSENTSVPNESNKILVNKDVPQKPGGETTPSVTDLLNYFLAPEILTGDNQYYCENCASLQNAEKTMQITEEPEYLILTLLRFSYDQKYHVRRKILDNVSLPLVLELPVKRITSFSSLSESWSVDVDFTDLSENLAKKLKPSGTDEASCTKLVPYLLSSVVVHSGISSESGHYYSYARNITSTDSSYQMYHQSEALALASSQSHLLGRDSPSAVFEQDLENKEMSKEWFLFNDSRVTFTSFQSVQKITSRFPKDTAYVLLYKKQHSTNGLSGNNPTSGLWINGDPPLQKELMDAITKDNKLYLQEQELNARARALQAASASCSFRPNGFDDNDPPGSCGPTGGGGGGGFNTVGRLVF
Method in brief: as §1

USP39 = target: T3, USP39 (UniProt Q53GS9)
T3 sequence (whole entry): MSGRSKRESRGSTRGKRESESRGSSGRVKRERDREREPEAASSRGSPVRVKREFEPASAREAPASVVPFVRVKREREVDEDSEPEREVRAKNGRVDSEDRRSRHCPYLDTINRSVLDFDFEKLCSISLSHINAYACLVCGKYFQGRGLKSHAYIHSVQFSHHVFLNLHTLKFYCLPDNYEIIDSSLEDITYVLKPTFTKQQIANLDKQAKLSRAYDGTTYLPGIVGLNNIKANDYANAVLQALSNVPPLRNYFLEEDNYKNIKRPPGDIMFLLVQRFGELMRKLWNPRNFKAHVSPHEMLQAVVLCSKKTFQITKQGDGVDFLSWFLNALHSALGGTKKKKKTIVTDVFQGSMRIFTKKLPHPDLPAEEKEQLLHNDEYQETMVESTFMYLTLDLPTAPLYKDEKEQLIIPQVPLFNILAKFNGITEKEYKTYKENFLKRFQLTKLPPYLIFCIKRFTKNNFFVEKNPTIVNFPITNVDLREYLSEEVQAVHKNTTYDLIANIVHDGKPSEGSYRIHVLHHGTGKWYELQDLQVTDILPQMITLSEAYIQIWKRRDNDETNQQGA
Method in brief: as §1

USP4 = target: T4, USP4 (UniProt Q13107)
T4 sequence (whole entry): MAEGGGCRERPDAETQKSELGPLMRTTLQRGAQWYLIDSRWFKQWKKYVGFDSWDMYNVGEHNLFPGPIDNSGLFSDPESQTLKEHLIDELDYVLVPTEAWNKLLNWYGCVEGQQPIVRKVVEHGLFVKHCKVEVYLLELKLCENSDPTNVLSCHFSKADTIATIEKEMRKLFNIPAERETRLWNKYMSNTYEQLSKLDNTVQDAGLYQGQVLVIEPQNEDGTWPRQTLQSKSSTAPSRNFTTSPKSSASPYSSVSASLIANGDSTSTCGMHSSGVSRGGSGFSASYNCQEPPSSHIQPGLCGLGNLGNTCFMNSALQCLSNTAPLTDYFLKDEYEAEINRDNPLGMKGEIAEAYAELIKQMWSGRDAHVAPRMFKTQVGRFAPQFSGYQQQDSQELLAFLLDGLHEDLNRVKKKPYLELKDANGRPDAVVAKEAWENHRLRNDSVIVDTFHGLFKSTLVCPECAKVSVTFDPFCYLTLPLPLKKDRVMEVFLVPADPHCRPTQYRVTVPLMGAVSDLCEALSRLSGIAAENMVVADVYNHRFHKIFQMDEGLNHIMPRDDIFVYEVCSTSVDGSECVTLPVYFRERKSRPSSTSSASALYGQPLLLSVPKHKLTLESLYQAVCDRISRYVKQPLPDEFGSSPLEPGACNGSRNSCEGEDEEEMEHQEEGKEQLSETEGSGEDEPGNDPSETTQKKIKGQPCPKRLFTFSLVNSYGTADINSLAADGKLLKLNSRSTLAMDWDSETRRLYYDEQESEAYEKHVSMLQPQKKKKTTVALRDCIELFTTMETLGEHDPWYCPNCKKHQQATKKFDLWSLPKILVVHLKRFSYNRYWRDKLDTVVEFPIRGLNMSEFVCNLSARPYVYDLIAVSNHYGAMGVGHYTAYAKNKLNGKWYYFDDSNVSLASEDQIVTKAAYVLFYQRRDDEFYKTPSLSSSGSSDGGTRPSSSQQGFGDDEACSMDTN
Method in brief: as §1

Measured: log2 ratio of Biotin-Ahx-Ub-VS probe labelling

USP34, sequence (Q70CQ2 whole entry, the tested form may be a part): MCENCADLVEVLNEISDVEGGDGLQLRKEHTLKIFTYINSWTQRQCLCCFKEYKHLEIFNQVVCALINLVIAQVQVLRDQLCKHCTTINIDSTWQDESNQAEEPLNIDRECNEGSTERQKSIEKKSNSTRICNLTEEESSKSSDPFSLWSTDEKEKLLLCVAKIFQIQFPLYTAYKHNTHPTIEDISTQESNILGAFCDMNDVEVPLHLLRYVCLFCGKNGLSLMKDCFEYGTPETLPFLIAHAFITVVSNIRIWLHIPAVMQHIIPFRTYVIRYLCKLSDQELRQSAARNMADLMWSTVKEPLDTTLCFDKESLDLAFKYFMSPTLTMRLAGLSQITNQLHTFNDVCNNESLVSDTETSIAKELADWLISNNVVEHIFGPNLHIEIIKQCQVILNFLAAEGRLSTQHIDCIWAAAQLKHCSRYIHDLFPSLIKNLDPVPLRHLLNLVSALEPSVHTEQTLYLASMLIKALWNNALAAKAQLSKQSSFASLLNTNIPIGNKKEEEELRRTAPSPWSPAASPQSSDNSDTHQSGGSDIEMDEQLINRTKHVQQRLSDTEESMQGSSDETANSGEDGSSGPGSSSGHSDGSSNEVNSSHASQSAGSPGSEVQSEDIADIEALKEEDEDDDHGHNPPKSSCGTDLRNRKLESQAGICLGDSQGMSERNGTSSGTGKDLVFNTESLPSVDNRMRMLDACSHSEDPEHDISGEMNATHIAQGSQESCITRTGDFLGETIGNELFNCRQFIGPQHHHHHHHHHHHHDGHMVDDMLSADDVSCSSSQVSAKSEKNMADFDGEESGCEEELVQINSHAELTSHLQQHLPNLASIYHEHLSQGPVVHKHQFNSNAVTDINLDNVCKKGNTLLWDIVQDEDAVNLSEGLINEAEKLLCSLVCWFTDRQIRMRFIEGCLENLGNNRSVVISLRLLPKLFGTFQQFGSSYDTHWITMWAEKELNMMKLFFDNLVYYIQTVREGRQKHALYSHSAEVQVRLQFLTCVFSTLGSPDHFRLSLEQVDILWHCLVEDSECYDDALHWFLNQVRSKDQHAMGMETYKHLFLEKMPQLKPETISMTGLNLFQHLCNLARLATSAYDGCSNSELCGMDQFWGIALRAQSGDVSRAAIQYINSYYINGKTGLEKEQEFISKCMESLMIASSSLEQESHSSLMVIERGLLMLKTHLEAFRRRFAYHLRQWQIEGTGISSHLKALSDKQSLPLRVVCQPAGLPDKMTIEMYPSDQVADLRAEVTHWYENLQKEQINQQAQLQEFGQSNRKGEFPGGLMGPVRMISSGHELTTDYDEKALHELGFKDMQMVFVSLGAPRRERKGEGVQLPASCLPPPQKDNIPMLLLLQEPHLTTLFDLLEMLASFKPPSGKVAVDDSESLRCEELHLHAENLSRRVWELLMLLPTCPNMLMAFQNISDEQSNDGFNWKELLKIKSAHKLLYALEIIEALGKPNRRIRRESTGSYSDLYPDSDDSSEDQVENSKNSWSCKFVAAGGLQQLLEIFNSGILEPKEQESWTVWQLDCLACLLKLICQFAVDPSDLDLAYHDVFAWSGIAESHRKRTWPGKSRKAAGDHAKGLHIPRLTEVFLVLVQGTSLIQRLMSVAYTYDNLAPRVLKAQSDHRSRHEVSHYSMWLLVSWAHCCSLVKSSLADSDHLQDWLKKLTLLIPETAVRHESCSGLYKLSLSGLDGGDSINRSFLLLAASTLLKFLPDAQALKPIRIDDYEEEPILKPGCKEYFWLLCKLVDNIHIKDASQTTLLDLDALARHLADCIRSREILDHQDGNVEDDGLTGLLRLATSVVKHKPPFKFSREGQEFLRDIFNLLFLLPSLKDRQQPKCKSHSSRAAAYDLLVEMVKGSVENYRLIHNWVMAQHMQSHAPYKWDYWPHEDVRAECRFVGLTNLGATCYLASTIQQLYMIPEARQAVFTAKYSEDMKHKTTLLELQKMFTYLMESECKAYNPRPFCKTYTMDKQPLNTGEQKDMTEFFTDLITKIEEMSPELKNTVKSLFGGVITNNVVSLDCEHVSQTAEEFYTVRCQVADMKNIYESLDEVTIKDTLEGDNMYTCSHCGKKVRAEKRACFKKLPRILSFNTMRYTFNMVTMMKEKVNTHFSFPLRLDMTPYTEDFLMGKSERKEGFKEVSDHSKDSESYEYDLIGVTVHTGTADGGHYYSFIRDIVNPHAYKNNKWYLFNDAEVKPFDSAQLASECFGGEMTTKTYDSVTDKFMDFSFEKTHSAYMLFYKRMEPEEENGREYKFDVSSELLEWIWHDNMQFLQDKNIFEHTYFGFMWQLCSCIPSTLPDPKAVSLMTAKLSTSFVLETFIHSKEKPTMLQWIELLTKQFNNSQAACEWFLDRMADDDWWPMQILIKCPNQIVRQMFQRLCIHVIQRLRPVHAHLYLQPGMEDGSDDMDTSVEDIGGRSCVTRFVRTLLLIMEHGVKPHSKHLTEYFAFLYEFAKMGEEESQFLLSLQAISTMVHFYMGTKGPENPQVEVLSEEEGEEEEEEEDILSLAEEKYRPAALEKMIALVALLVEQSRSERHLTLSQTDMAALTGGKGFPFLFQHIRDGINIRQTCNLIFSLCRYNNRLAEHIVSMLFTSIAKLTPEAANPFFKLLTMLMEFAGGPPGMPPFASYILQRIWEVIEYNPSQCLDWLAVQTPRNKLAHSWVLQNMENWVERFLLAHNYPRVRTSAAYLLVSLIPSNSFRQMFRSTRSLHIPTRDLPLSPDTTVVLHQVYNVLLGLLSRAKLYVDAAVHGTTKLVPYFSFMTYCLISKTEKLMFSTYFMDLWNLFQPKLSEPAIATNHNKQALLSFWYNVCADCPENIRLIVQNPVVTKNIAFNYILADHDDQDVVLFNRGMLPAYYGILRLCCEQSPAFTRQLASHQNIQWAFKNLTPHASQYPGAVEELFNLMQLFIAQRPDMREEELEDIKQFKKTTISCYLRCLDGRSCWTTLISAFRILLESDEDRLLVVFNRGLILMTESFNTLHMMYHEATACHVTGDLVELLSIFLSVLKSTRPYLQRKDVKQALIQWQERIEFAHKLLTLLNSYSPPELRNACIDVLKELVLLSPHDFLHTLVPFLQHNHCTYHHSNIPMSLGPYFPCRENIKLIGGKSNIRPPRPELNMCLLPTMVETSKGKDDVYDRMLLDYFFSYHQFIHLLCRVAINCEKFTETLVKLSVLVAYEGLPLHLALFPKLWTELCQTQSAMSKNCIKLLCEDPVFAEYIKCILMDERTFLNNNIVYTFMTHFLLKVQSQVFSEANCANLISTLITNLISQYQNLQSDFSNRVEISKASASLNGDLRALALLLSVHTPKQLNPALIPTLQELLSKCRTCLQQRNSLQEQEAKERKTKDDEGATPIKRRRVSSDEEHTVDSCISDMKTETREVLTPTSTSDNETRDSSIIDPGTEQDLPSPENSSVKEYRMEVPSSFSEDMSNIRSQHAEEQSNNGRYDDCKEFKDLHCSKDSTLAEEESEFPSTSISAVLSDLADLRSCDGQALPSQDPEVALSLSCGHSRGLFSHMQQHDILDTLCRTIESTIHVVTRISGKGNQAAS

O=C(CCl)N1CCC(OCc2ccccc2F)CC1
inactive: USP34 -0.138 | USP36 0.169 | USP38 0.211 | USP39 0.264 | USP4 -0.121
